# Screening data as filed in PubChem BioAssay.
# SARS PLP yeast = qHTS of Yeast-based Assay for SARS-CoV PLP. S. cerevisiae expressing SARS-CoV PLpro, growth rescue. Potency, µM (highest dose often 32.9 µM), most hits filed as activators. 0.19% of 330,000 active. AID 485353, 2010; calls by dose curve; further: nearly all actives have a fitted effect of over 55% in size
# AMA1 RON2 block = qHTS for Inhibitors of AMA1-RON; Towards Development of Antimalarial Drug Lead: Primary Screen; Plasmodium falciparum AMA1 (3D7) - RON2 peptide interaction; AlphaScreen AMA1-biotinylated RON2 peptide binding; Potency, µM (titrated, usually from 58.2 µM), actives largely listed as inhibitors; 0.2% of 360,000 active; AID 720542, 2013; further: nearly all actives have a fitted effect of over 45% in size
#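 AMA1 (3D7) with his tag at 25 nM final met compounds first, then biotinylated RON2 peptide at 25 nM; detection used donor plus acceptor beads, 10 µg/mL apiece, read by AlphaScreen after 30 min at room temperature.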
# Shiga toxin inh = A qHTS for Small Molecule Inhibitors of Shiga Toxin | inhibition, % at 38.7 µM | 9.2% of 290,000 active | Vero cells, Shiga toxin protein synthesis inhibition reporter; in the data active means inhibition mostly above about 28%, no sharp cut-off; inactive means mostly below about 43%
# AmpC inh detg = qHTS Inhibitors of AmpC Beta-Lactamase (assay with detergent); Potency, µM (series often up to 114 µM), hits mostly inhibitors; 0.041% of 370,000 active; AmpC hydrolysis of nitrocefin, absorbance 480 nm, 0.01% Triton; AID 485294, 2010; P00811; further: nearly all actives have a fitted effect of over 25% in size
# Target sequence (P00811 whole entry, looked up): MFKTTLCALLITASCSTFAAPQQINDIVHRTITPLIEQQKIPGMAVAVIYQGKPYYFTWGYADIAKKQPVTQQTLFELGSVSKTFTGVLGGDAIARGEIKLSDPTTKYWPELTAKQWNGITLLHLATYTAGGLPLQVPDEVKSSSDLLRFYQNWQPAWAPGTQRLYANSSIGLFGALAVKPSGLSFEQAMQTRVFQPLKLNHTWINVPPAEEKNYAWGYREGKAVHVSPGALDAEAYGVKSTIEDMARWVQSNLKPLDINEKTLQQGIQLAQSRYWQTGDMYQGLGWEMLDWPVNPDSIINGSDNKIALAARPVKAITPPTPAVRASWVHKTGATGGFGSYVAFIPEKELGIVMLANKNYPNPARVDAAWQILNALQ
#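 AmpC (5.3 nM in the dispensed reagent) in 20 mM phosphate pH 7.0 with 0.01% (detergent screen) or 0.0001% Triton X-100 was preincubated with compounds for 15 min at room temperature. Nitrocefin was then added from an 800 uM solution, and hydrolysis was followed at 480 nm.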
# AmpC no deterg = qHTS Inhibitors of AmpC Beta-Lactamase (assay without detergent) | AmpC nitrocefin hydrolysis, absorbance 480 nm, 0.0001% Triton | Potency, µM (titrated, usually from 57.1 µM), usual class: inhibitors | 0.52% of 330,000 active | AID 485341, 2010; further: nearly all actives have a fitted effect of over 20% in size
#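 20 mM phosphate pH 7.0 + 0.01% (detergent screen) or 0.0001% Triton X-100; 5.3 nM AmpC reagent; cpd preinc 15 min RT; nitrocefin (800 uM stock) to start; A480 q20 s × 4 min; Activity was normalised to no-enzyme and no-compound control wells.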
# CHX counter = Cycloheximide Counterscreen for Small Molecule Inhibitors of Shiga Toxin; 12% of 300,000 active; AID 2314, 2010; cell reporter, cycloheximide protein synthesis inhibition counterscreen; max response, %; in the data active means max response mostly above about 13%, no sharp cut-off; inactive means mostly below about 14%; further: read at 38.3 µM for the half of the compounds with a filed dose
# Numbers stand for hits; . = inactive; ? = inconclusive; / = not tested or not shown. The entries come from a sample that favours hits as a whole. Unless noted, the call rests on the fitted dose curve; in most records, active means well fitted curve in the direction sought with a large enough effect; inconclusive means small, poorly fitted or top-dose-only effect, or another doubt; inactive means no such curve, though single readings can be large; an effect the other way counts as inactive or inconclusive.
SMILES,SARS PLP yeast,AMA1 RON2 block,Shiga toxin inh,AmpC inh detg,AmpC no deterg,CHX counter
COc1ccc(/C=C2/C(=O)N=C(N)N2C)cc1OC,.,.,.,.,.,.
O=C(/C=C/c1cccc(F)c1)N1CCN(c2ccccn2)CC1,.,.,43,.,.,22
C=CC[n+]1c(C)csc1Nc1cccc(Br)c1,.,?,.,.,.,.
CC(C)(C)c1ccc(C(=O)N/C(=C\c2cccs2)C(=O)NCc2ccco2)cc1,.,.,.,.,.,33
COc1ccc(C(=O)c2cnc(C(C)C)n2C)cc1,.,.,82,?,.,16
CCCOC(=O)CSc1nc(N)c(C#N)c(-c2ccco2)c1C#N,/,.,/,/,/,/
Cc1ccnc(NS(=O)(=O)c2ccc(NC(=O)c3ccc(C)o3)cc2)n1,.,.,.,.,.,.
O=C(NC1CCCCC1)c1cc(-c2ccc(F)cc2)on1,.,.,.,?,.,12
CCCC(=O)Nc1cccc(NC(=O)c2ccc3c(c2)OCCO3)c1,.,.,64,.,.,23
CN1C(N)=NC(=O)/C1=C\c1ccc(Br)cc1,.,.,.,.,.,13
COc1ccccc1NC(=O)c1ccc2c(c1)nnn2C,.,.,.,.,.,.
Cc1ccc2nc3sc(=O)sc3nc2c1,/,/,.,/,/,.
Nc1nc(N)c2cc(S(=O)(=O)c3cccc(C(F)(F)F)c3)ccc2n1,/,.,/,/,/,/
O=C(/C=C/c1ccc(F)cc1)N1CCN(c2ncccn2)CC1,.,.,71,.,.,24
COc1ccccc1NC(=O)c1ccc2snnc2c1,.,?,42,.,.,.
C=CCn1c(SCCCCCC)nc(O)cc1=O,.,.,.,.,.,.
c1ccc2sc(NC3=NCN(C4CCCCCC4)CN3)nc2c1,.,.,.,.,.,.
CN(C)c1cc2c(c(N(C)C)c1)C(=O)c1ccccc1C2=O,.,18µM,.,.,.,39
COc1ccc(NC2CC(=O)N(C(C)C)C2=O)cc1 (centres undefined),.,.,.,?,.,.
COC(=O)c1cccc(NC(=O)c2cnoc2C)c1,.,.,52,.,.,28
COc1ccc(C(=O)NCc2cccnc2)cc1S(=O)(=O)N1CCCc2ccccc21,.,?,.,.,.,19
Cc1cccc(C(=O)N2CCCC(N3CCN(Cc4ccc5c(c4)OCO5)CC3)C2)n1 (centres undefined),.,.,.,.,.,25
COc1ccccc1-c1nn2c(-c3ccco3)nnc2s1,.,.,112,.,.,68
CC(C)N1C(=O)CC(Nc2ccc(N3CCOCC3)cc2)C1=O (centres undefined),.,.,.,.,.,39
COc1ccccc1N1C(=O)c2ccc(C(=O)Nc3cccc(C(C)=O)c3)cc2C1=O,.,.,.,.,.,.
SMILES,SARS PLP yeast,AMA1 RON2 block,Shiga toxin inh,AmpC inh detg,AmpC no deterg,CHX counter
O=C(Nc1ccccc1OC(F)F)c1ccccc1,.,.,.,.,.,.
CN1C/C(=C/c2ccncc2)C(=O)/C(=C/c2ccncc2)C1,.,.,.,.,.,32
COCCN1CN=C(Nc2nc3ccccc3o2)NC1,.,.,.,.,.,27
O=C(N/C(=C\c1ccc(Br)cc1)C(=O)N1CCCC1)c1cccs1,.,.,.,.,.,.
COc1ccc(-c2nnc(SCc3cccc(C#N)c3)o2)cc1,.,.,.,.,.,.
Cc1ccc(N=Nc2cc(C)ccc2N)cc1,.,32µM,50,.,.,38
O=C(/C=C/c1ccccc1F)N1CCN(c2ccccn2)CC1,.,.,.,.,.,17
O=S(=O)(c1ccc(Cl)cc1)N1CCC(O)(c2cccnc2)CC1,.,.,.,.,.,.
O=C(Nc1ccccc1)c1ccc(CSc2ncccn2)cc1,.,.,107,.,.,97
O=C1CCCC2=C1Sc1ccc(Cl)cc1N2,.,.,.,.,.,.
O=C(O)c1ccc(S(=O)(=O)N2CCCc3ccccc32)cc1,.,.,.,.,.,.
O=c1[nH]c(-c2ccccn2)cc2ccccc12,.,.,52,.,.,36
CCNC(=O)C1(C)CCN(Cc2ccc(OC(F)(F)F)cc2)C1 (centres undefined),/,.,/,/,/,/
c1ccc2[nH]c(NCc3ccc4c(c3)OCO4)nc2c1,.,.,63,.,.,34
COc1ccc2nc(NC(=O)CSc3nnc(C)n3N)sc2c1,.,.,51,.,.,35
CC(C)Cc1nnc(NC(=O)C2CCCC2)s1,.,.,.,.,.,24
CCOc1ccc(Nc2nc(N)c(C(=O)c3ccccc3Cl)s2)cc1,/,/,/,.,/,/
CCCc1ncc(C(=O)c2ccc(OC)cc2)n1C,.,.,42,?,.,.
CCCC[C@@H](C=O)NC(=O)[C@H](CC(C)C)NC(=O)[C@H](CC(C)C)NC(C)=O,/,/,77,/,/,42
C/C(CC(=O)Nc1ccc(Cl)cc1)=N\NC(=O)C(=O)N1CCCCC1,.,.,52,.,.,16
CC(C)[C@H](NC(=O)c1ccco1)C(=O)OCC(=O)N1CCc2ccccc21,.,.,73,.,.,14
COc1ccc(C(=O)NCc2cccnc2)cc1S(=O)(=O)N1CCOCC1,.,.,.,.,.,.
COc1cccc(C(=O)CC(C(=O)O)c2ccc(F)cc2)c1 (centres undefined),.,.,.,.,.,.
CC(=O)Nc1cccc(C(=O)NNC(=O)c2n[nH]c(=O)c3ccccc23)c1,.,.,/,.,.,/
O=C(COCc1cc(-c2cccs2)on1)NC1CCCCC1,.,.,.,?,.,.
O=C(NCc1ccc2c(c1)OCO2)c1cc(-c2ccccn2)nc2ccccc12,.,.,.,?,.,.
S=c1nc(NCc2ccc3c(c2)OCO3)c2ccccc2[nH]1,.,.,.,.,.,.
Cc1ccc(NC(=O)CSCC(=O)Nc2ccc(S(=O)(=O)N3CCOCC3)cc2)cc1,.,.,.,.,.,.
O=c1[nH]c(-c2ccc(O)cc2)nc2scc(-c3cccs3)c12,.,.,108,.,.,80
O=[N+]([O-])c1ccc(CNCCc2ccccc2)cc1,.,?,/,.,.,.
